Reference: PubChem BioAssay
Calls of active or inactive are those of the source.

Assays:
[1] = system: Plasmodium falciparum Sir2 (PF13_0152, Sir2A); test: Plasmodium falciparum Sir2A binding compounds – biochemical, small-molecule microarray, 635 nm fluorescence, primary screen (AID 1098); settings: fluorescence 635 nm, higher = more signal;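 note: score merges spot fluorescence intensity with its signal-to-noise ratio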
[2] = probe aDKK1 binding to arrayed compounds – biochemical, biotinylated probe, 635/667 nm fluorescence, primary screen (AID 1099); settings: small-molecule microarray, higher = more signal;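 note: score merges 667nm spot fluorescence with signal to noise across triplicate slides; reference of the scale not given here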
[3] = probe aCHRDL2 binding to arrayed compounds – biochemical, biotinylated probe, 635/667 nm fluorescence, primary screen (AID 1100); settings: small-molecule microarray, higher = more signal
[4] = change in splice reporter luminescence, either direction, cell-based, HEK293, spliceosome inhibition project, primary screen (AID 1101); settings: HEK293 splicing luciferase reporter, 24 h, higher = more signal, called active from +8 up or from −8 down;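 note: HEK293 cells carrying a splicing-competent luciferase reporter gene; test concentration not given here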
[5] = biological target: Fibroblast growth factor 10 (Homo sapiens) (UniProt O15520); test: compounds binding fibroblast growth factor 10 – biochemical, small-molecule microarray, 635 nm fluorescence, primary screen (AID 1102); settings: FGF10 binding, fluorescence 635 nm, higher = more signal
[6] = system: glycogen synthase kinase-3 (GSK3A per assay name; protocol says GSK3B); test: compounds binding glycogen synthase kinase-3 – biochemical, small-molecule microarray, 635 nm fluorescence, GSK3A, primary screen (AID 1103); settings: fluorescence 635 nm, higher = more signal; note: the record names both GSK3A and GSK3B
[7] = biological target: Epidermal growth factor receptor (Homo sapiens) (UniProt P00533); test: compounds binding epidermal growth factor receptor – biochemical, small-molecule microarray, 635 nm fluorescence, primary screen (AID 1104); settings: EGFR binding, higher = more signal;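 note: score merges 667 nm emission intensity with spot signal to noise over triplicate slides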
[8] = biological target: Follistatin-related protein 3 (Homo sapiens) (UniProt O95633); test: compounds binding follistatin-related protein 3 – biochemical, small-molecule microarray, 635 nm fluorescence, primary screen (AID 1105); settings: FSTL3 binding, higher = more signal;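 note: score merges emission near 667 nm and signal to noise per printed spot across three slides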
[9] = biological target: Dickkopf-related protein 1 (Homo sapiens) (UniProt O94907); test: small molecules binding DKK1 protein – biochemical, small-molecule microarray, 635 nm fluorescence scan, primary screen (AID 1106); settings: higher = more signal;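 note: score merges emission near 667 nm with signal to noise over three replicate slides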
[10] = system: Inhibin beta A chain (activin A); test: small molecules binding activin A – biochemical, small-molecule microarray, 635 nm fluorescence scan, primary screen (AID 1107); settings: INHBA, higher = more signal;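 note: mouse activin A protein probed at 4.33 µg/mL on printed slides; score merges bound-protein fluorescence near 667 nm with spot signal-to-noise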

Chain of Follistatin-related protein 3 (Homo sapiens) (O95633 whole entry, looked up): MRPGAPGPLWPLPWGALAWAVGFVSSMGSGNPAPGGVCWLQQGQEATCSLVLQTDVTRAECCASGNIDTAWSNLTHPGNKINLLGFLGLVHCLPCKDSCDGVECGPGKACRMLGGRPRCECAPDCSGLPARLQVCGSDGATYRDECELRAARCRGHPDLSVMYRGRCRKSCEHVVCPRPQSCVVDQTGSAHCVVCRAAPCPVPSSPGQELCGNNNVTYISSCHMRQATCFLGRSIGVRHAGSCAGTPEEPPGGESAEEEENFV
Chain of Fibroblast growth factor 10 (Homo sapiens) (O15520 whole entry, looked up): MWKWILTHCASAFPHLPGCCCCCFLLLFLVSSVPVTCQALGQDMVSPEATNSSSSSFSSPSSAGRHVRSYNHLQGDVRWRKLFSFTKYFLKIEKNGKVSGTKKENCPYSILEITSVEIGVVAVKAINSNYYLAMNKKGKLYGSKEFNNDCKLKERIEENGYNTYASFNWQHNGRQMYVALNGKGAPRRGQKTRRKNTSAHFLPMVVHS
Chain of Epidermal growth factor receptor (Homo sapiens) (P00533 whole entry, looked up): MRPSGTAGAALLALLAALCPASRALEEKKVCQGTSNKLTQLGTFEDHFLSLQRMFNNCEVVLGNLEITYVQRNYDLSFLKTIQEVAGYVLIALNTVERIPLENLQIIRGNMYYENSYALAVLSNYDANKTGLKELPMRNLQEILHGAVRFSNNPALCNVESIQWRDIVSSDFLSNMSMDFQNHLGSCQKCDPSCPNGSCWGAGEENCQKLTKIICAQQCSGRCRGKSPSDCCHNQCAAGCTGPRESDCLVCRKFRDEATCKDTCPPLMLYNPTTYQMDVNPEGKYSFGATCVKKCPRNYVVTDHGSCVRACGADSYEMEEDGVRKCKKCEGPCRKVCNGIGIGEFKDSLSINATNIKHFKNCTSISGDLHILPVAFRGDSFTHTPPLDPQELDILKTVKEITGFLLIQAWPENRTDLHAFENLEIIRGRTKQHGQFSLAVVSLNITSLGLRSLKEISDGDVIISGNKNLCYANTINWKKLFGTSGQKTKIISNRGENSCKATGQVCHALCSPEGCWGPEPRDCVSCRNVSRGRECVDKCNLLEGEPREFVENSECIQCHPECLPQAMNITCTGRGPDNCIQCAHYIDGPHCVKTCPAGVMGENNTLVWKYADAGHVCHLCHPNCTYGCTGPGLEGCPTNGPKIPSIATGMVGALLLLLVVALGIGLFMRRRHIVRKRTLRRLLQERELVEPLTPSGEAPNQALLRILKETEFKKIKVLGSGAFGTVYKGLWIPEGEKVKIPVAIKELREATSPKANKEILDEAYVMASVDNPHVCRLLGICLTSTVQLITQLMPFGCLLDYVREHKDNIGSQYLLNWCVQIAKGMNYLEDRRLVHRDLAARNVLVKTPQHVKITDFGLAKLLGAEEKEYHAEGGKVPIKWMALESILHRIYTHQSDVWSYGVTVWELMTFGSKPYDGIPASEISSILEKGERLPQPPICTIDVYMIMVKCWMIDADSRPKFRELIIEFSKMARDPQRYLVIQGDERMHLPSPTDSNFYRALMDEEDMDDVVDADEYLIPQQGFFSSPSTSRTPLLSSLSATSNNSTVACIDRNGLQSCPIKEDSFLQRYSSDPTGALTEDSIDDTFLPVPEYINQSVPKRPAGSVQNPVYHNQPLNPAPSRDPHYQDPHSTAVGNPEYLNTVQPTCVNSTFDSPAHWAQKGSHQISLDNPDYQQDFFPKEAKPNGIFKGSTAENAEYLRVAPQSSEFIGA
Chain of Dickkopf-related protein 1 (Homo sapiens) (O94907 whole entry, looked up): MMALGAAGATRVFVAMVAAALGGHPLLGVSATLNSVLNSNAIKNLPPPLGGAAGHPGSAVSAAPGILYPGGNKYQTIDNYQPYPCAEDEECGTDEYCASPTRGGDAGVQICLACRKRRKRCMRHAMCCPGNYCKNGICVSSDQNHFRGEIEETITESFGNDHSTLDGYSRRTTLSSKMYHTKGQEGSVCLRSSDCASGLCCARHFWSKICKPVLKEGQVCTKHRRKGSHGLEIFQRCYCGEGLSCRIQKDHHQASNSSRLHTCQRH

Structure (SMILES) | composite z-score [1] | composite z-score [2] | composite z-score [3] | z-score [4] | composite z-score [5] | composite z-score [6] | composite z-score [7] | composite z-score [8] | composite z-score [9] | composite z-score [10]
C=C(COC)/C(=C/C[C@H](OC(=O)c1ccncc1)c1ccccc1OCCO)c1cnc2ccccc2c1 | 1.32 | 0.29 | -0.627 | 0.321 (inactive) | 1.45 | 1.32 | 0.788 | 1.48 | 0.864 | 1.54
CCCCCCc1nc(C2CC2)cc2c1[Si](C(C)C)(C(C)C)O[C@H]2c1ccccc1 | 0.454 | -0.312 | -0.191 | 0.214 (inactive) | 0.402 | -0.213 | 0.341 | 0.274 | 0.546 | 0.741
COCCCNC(=O)[C@@]1(Sc2ccc(C)cc2)CC(=O)N(C2CCCCC2)[C@@H]1c1ccc(CO)cc1 | 0.0677 | 0.196 | 0.899 | -0.397 (inactive) | 0.229 | -0.823 | -0.687 | -1.1 | -1.65 | 0.446
CC(C)N1C(=O)c2ccccc2[C@@H](C(=O)NC2CC2)[C@@H]1c1ccc(CO)cc1 | 0.869 | -0.18 | -0.194 | 0.381 (inactive) | -0.114 | 0.621 | -0.0202 | 0.552 | 0.37 | 1.13
C=CCNC(=O)[C@H]1[C@@H]2C(=O)O[C@@H](c3ccccc3)[C@@H](c3ccccc3)N2[C@@H](c2ccc(O)cc2)[C@]12C(=O)N(C(=O)OCCOC)c1ccccc12 | 1.27 | -0.689 | -0.0623 | -1.59 (inactive) | 1.24 | 0.226 | 1.11 | 0.552 | 0.298 | 0.204
COCCCNC(=O)[C@@]1(Cc2ccccc2CN=[N+]=[N-])N=C(c2ccc(OCCCO)cc2)O[C@H]1c1ccccc1 | 1.06 | 0.432 | 0.825 | -0.645 (inactive) | 1.31 | 0.235 | -0.331 | 0.561 | -0.497 | 0.31
N#Cc1ccc(C(O)C2C=CC3C(=O)N(c4ccccc4)C(=O)C3N2Nc2ccccc2)cc1 (stereo not given) | 0.592 | 0.759 | 1 | -1.04 (inactive) | 0.913 | -0.0985 | 0.107 | 0.391 | -0.352 | 0.877
C=C(C)[C@@H]1CC=C(C(O)C2C=CC3C(=O)N(c4ccccc4)C(=O)C3N2Nc2ccccc2F)CC1 (stereo not given in full) | 1.15 | 0.671 | 0.972 | 0.869 (inactive) | 1.08 | 1.3 | 0.662 | 1.42 | -0.112 | 0.725
Cc1cc(C)c(C(O)C2C=CC3C(=O)N(c4ccccc4)C(=O)C3N2Nc2ccc(C(C)C)cc2)c(C)c1 (stereo not given) | 0.68 | 1.19 | 1.08 | -0.00156 (inactive) | 0.978 | 1.25 | -0.0206 | 0.818 | -0.0403 | 0.202
C=CCC(OC(C)=O)[C@@H]1[C@@H](N(Cc2cc3ccccc3o2)C(=O)c2ccc(-c3ccccc3)cc2)c2cc(OCCCO)ccc2N1C(=O)c1ccc2ccccc2c1 (stereo not given in full) | 0.187 | -0.106 | 0.285 | 0.416 (inactive) | 0.132 | 0.289 | -0.0546 | 0.674 | 0.227 | 1.02
CN1C(=O)C2C=CC(C(O)c3cccc(O)c3)N(Nc3ccccc3)C2C1=O (stereo not given) | 1.15 | 0.14 | 0.285 | 1.27 (inactive) | 0.517 | -0.236 | -0.288 | -0.0255 | -0.208 | 0.866
COc1cc(CO)cc(I)c1O[C@H]1C=C(C(=O)NCCO)C[C@@H](NCc2ccc(F)cc2)[C@@H]1O | 0.935 | -0.197 | -0.162 | -1.05 (inactive) | 1.43 | 0.191 | -0.0831 | 0.991 | 0.978 | -0.144
O=C(NCC(F)(F)F)[C@@H]1c2ccccc2C(=O)N(Cc2ccc(OC(F)(F)F)cc2)[C@H]1c1ccc(CO)cc1 | 1.16 | -0.113 | 0.433 | -0.693 (inactive) | 0.347 | -0.285 | -0.0633 | 0.284 | 0.0428 | 0.551
CCCC[C@@H]1C[C@H]1[C@@H](NC(=O)c1cccs1)c1ccc(C(F)(F)F)cc1 | 0.0819 | 0.0202 | 0.549 | 0.101 (inactive) | -0.609 | -0.776 | -0.507 | -0.152 | -0.0222 | 1.09
CCOC(=O)[C@H]1[C@@H]2C(=O)N3CCC[C@H]3[C@H](O[Si](C(C)C)(C(C)C)C(C)C)[C@H]2C=C2CCN(S(=O)(=O)c3ccc(C)cc3)C[C@H]21 | 0.779 | -0.341 | -0.535 | -1.73 (inactive) | 1 | 0.938 | 0.586 | 0.766 | 0.593 | 0.141
COCCOC(=O)N1C(=O)[C@@]2(c3cc(C#CC4=CCCCC4)ccc31)[C@H](c1ccc(OCCO)cc1)N1[C@H](c3ccccc3)[C@H](c3ccccc3)OC(=O)[C@H]1[C@@H]2C(=O)N1CCN(c2ncccn2)CC1 | 0.28 | 0.0367 | 0.262 | 0.515 (inactive) | 1.34 | 1.3 | 0.494 | 0.866 | 0.605 | 0.783
CN(C)c1ccc(C(O)C2C=CC3C(=O)N(c4ccccc4)C(=O)C3N2Nc2ccc([N+](=O)[O-])cc2)cc1 (stereo not given) | 1.53 | 0.604 | 1.16 | -0.0025 (inactive) | 0.704 | 1.29 | 0.332 | 0.974 | -0.204 | 1.4

Structure (SMILES) | composite z-score [1] | composite z-score [2] | composite z-score [3] | z-score [4] | composite z-score [5] | composite z-score [6] | composite z-score [7] | composite z-score [8] | composite z-score [9] | composite z-score [10]
O=C1O[C@H](c2ccccc2)[C@H](c2ccccc2)N2[C@H]1[C@@H](C(=O)O)[C@]1(C(=O)Nc3ccc(C#CC4=CCCCC4)cc31)[C@H]2c1ccc(O)cc1 | 1.37 | -0.0007 | 0.0645 | -0.824 (inactive) | 1.06 | 0.908 | 0.23 | 0.844 | 1.11 | 0.855
COC(=O)Cn1c(C(=O)N(C)C)cc2c1C[C@H]1CN(C(=O)c3ccccc3)[C@@](Cc3ccc(F)cc3)(C(=O)OC)[C@@H]21 | 0.441 | 0.903 | 0.823 | -0.233 (inactive) | 1.33 | -0.367 | 0.404 | 0.139 | -0.0283 | 0.65
COc1ccc(CN(C2=CC[C@@]3(C(N)=O)C(=O)C(Cl)=C(Cl)C(=O)[C@@]3(C#N)C2)S(=O)(=O)c2ccc(Br)cc2)cc1 | -0.201 | 0.661 | 0.84 | -2.69 (inactive) | 0.0024 | -0.139 | -0.733 | -0.0224 | -1.28 | 1.03
C=CCC(OC(C)=O)[C@@H]1[C@@H](N(Cc2cc3ccccc3o2)C(=O)c2ccc(C)cc2)c2cc(OCCCO)ccc2N1C(=O)Cc1ccc(OC)cc1 (stereo not given in full) | -0.0682 | -0.199 | 0.33 | -0.669 (inactive) | 0.289 | 0.121 | -0.147 | 0.087 | 0.0807 | 1.01
CCCCCCc1nc(C2CC2)cc2c1[Si](C(C)C)(C(C)C)OC2 | -0.552 | -0.226 | -0.144 | -1.71 (inactive) | -0.729 | -0.461 | -0.375 | -0.762 | -0.356 | 0.819
C=CC[C@]1(C(=O)NCCN2CCOCC2)N=C(c2ccc(OCCCO)cc2)O[C@H]1c1ccccc1CN=[N+]=[N-] | 0.817 | 0.96 | 0.723 | 0.346 (inactive) | 1.2 | 0.703 | 0.409 | -0.0125 | 1.54 | 1.57
COC(=O)c1c(CC[C@@H](CO)NC(=O)N[C@H](Cn2cc(C3(O)CCCCC3)nn2)C(C)C)oc(C(C)=O)c1C(=O)OC | 0.997 | -0.0398 | -0.446 | -1.66 (inactive) | 1.07 | 0.859 | 0.557 | 1.1 | 0.788 | 0.368
O=C1c2ccccc2[C@](Cc2ccccc2I)(C(=O)NCC(F)(F)F)[C@H](c2ccc(CO)cc2)N1C1CCCCC1 | 1.6 | 0.663 | 0.821 | 1.47 (inactive) | 1.04 | 0.884 | 0.109 | 0.66 | -0.239 | 0.82
OCC1CC(c2ccccc2)=NO1 (stereo not given) | 0.0686 | -0.217 | -0.354 | -0.0813 (inactive) | 0.0912 | 0.0016 | 0.37 | -0.0588 | 0.473 | 0.685
CC(C)Cc1ccc(CN2CC[C@@H](NC(=O)Nc3ccccc3)C2)cc1 | 1.06 | -0.342 | -0.358 | 2.68 (inactive) | -0.62 | -0.274 | -0.301 | -0.496 | 0.238 | 0.692
[N-]=[N+]=NCc1ccccc1[C@H]1OC(c2ccc(OCCCO)cc2)=N[C@@]1(CCS(=O)(=O)c1ccccc1)C(=O)NCC(O)CO (stereo not given in full) | 1.54 | 0.658 | 1.18 | 0.542 (inactive) | 1.32 | 0.752 | -0.0986 | 0.264 | -0.0898 | 0.501
C=C(/C(=C/C[C@H](OC(C)=O)c1ccccc1OCCO)c1cc(C(=O)OC)ccc1OC)C(C)C | 1.64 | -0.15 | -0.192 | -0.736 (inactive) | 0.634 | -0.122 | -0.167 | 0.0218 | -0.0716 | 0.721
C=CCOC(=O)[C@H]1[C@@H]2C(=O)O[C@@H](c3ccccc3)[C@@H](c3ccccc3)N2[C@@H](c2ccc(OCCOC(=O)[C@@H]3C[C@@H]4C(=O)N[C@@H](CCCCN(C)C)C(=O)N4[C@@H]3c3ccc(O)cc3)cc2)[C@]12C(=O)Nc1ccccc12 | 0.913 | 0.173 | 0.0016 | -0.311 (inactive) | 1.03 | 1.32 | 0.961 | 1.43 | 1.27 | -0.471
COCCOC(=O)N1C(=O)[C@@]2(c3cc(C#Cc4ccc(OC)cc4)ccc31)[C@H](c1ccc(O)cc1)N1[C@H](c3ccccc3)[C@H](c3ccccc3)OC(=O)[C@H]1[C@@H]2C(=O)N1CCCCCCC1 | 0.447 | 1.81 | 1.36 | 1.5 (inactive) | 0.506 | -0.151 | -0.191 | 0.859 | 0.423 | 1.31
[N-]=[N+]=NCc1ccccc1[C@H]1OC(c2ccc(OCCCO)cc2)=N[C@@]1(CCS(=O)(=O)c1ccccc1)C(=O)N1CCCCC1 | 1.15 | 1.05 | 1.42 | -0.33 (inactive) | 0.644 | 1.28 | 0.169 | 0.909 | -0.202 | 1.57
COc1cc2c(cc1OC)CN(C(=O)[C@@H]1[C@H]3C(=O)O[C@H](c4ccccc4)[C@H](c4ccccc4)N3[C@H](c3ccc(OCCO)cc3)[C@@]13C(=O)Nc1ccc(C#CC4(O)CCCCCC4)cc13)CC2 | 1.21 | 0.7 | -0.386 | -1.38 (inactive) | 1.47 | 1.3 | 0.741 | 1.11 | 0.698 | 0.282
